What all share (conditions): mRNA level, 48 h; actives raise or lower the signal
Read-out in assay [1]: ATP-citrate lyase (ACLY), ACLY (gene 47)
Description: LTEA_HepaRG_ACLY: Life Technologies and Expression Analysis (LTEA) Assay for ATP-citrate lyase (ACLY) using HepaRG (AID 2283466). In a few lines: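 HepaRG, 48 h exposure, 8-pt half-log dilutions (top 100 uM), 0.5% DMSO. Readout: ACLY mRNA, TaqMan qRT-PCR, housekeeping-normalized (ACTB/GAPDH/POLR2A). Bidirectional curve fit vs DMSO.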

Read-out in assay [2]: Peroxisomal acyl-coenzyme A oxidase 1 (ACOX1) gene, ACOX1 (gene 51)
Description: LTEA_HepaRG_ACOX1: Life Technologies and Expression Analysis (LTEA) Assay for Peroxisomal acyl-coenzyme A oxidase 1 (ACOX1) gene using HepaRG (AID 2283467). In a few lines: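 Measured by qRT-PCR against three housekeeping genes: ACOX1 transcript change in human HepaRG cells after 48 h dosing. Concentrations ran up to 100 uM in half-log steps. Curves were fitted bidirectionally relative to 0.5% DMSO.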

Read-out in assay [3]: Alkaline Phosphatase, Placental (ALPP) gene, ALPP (gene 250)
Description: LTEA_HepaRG_ALPP: Life Technologies and Expression Analysis (LTEA) Assay for Alkaline Phosphatase, Placental (ALPP) gene using HepaRG (AID 2283468). A digest of the protocol: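 Using human liver HepaRG cells, chemicals are tested in duplicate over 48 h at half-log concentrations topping at 100 uM; phenobarbital 1 mM serves as induction control. ALPP mRNA change by qRT-PCR, bidirectional fit against vehicle.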

Read-out in assay [4]: Bcl-2 (BAD) gene, BAD (gene 572)
Description: LTEA_HepaRG_BAD: Life Technologies and Expression Analysis (LTEA) Assay for Bcl-2 (BAD) gene using HepaRG (AID 2283469). A digest of the protocol: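 BAD transcript change, measured by qRT-PCR against three housekeeping genes and fitted in both directions relative to 0.5% DMSO, after 48 h chemical treatment of human HepaRG liver cells at concentrations up to 100 uM.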

Read-out in assay [5]: Bcl-2 (BAX) gene, BAX (gene 581)
Briefly: LTEA_HepaRG_BAX: Life Technologies and Expression Analysis (LTEA) Assay for Bcl-2 (BAX) gene using HepaRG (AID 2283470). A digest of the protocol:
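HepaRG (human liver), 48 h exposure, duplicate wells. 8-pt curve, half-log from 100 uM, 0.5% DMSO. BAX transcript by TaqMan qRT-PCR; ACTB/GAPDH/POLR2A normalization; gain or loss vs DMSO baseline.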

Read-out in assay [6]: Alpha-fetoprotein (AFP) gene, AFP (gene 174)
Briefly: LTEA_HepaRG_AFP: Life Technologies and Expression Analysis (LTEA) Assay for Alpha-fetoprotein (AFP) gene using HepaRG (AID 2283472). A digest of the protocol: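 HepaRG, single lot; 48 h post-plating -> serum-free induction medium; cpd 8-pt, 100 uM top, half-log, 0.5% DMSO, duplicate, 48 h. RNA -> qRT-PCR AFP, norm ACTB/GAPDH/POLR2A. Bidirectional fit vs DMSO.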

Read-out in another assay: BCL2L11 (gene 10018)
Briefly: LTEA_HepaRG_BCL2L11: Life Technologies and Expression Analysis (LTEA) Assay for Bcl-2 (BCL2L11) gene using HepaRG (AID 2283473). In a few lines:
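Human hepatic HepaRG cultures are treated 48 h with test chemicals (maximum 100 uM, 0.5% DMSO vehicle). Expression of BCL2L11 is measured by qRT-PCR against ACTB, GAPDH and POLR2A, with activity in either direction scored relative to vehicle.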

Read-out in assay [7]: Apolipoprotein A-V (APOA5) gene, APOA5 (gene 116519)
Briefly: LTEA_HepaRG_APOA5: Life Technologies and Expression Analysis (LTEA) Assay for Apolipoprotein A-V (APOA5) gene using HepaRG (AID 2283474). A digest of the protocol: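 Concentration-response of APOA5 expression in HepaRG: eight half-log doses to 100 uM, 48 h, qRT-PCR normalized to ACTB/GAPDH/POLR2A, bidirectional fitting with 0.5% DMSO as baseline.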

Read-out in assay [8]: Apoptosis regulator Bcl-2 (Homo sapiens) (UniProt P10415)
Briefly: LTEA_HepaRG_BCL2: Life Technologies and Expression Analysis (LTEA) Assay for Bcl-2 gene using HepaRG (AID 2283475). In a few lines: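 HepaRG, plated 48 h then switched to serum-free induction medium; dosed 48 h, 8 conc. (max 100 uM, half-log steps), duplicate, 0.5% DMSO. Lysis in RLT, RNA isolated, TaqMan qRT-PCR for BCL2; ACTB/GAPDH/POLR2A normalisation; bidirectional fit vs DMSO.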

Read-out in assay [9]: Bcl-2 (BID) gene, BID (gene 637)
Briefly: LTEA_HepaRG_BID: Life Technologies and Expression Analysis (LTEA) Assay for Bcl-2 (BID) gene using HepaRG (AID 2283476). In a few lines:
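Transcript levels of BID, measured by qRT-PCR and normalized to three housekeeping genes, were fitted bidirectionally against DMSO controls. Cells were HepaRG, dosed 48 h at up to 100 uM.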

Read-out in a further assay: Caspase-3 (Homo sapiens) (UniProt P42574)
Briefly: LTEA_HepaRG_CASP3: Life Technologies and Expression Analysis (LTEA) Assay for cysteine-aspartic acid protease (CASP3) using HepaRG (AID 2283477). A digest of the protocol: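 Transcript-level assay: CASP3 mRNA in human HepaRG after 48 h treatment, eight half-log concentrations from 100 uM in 0.5% DMSO, quantified by qRT-PCR.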

Read-out in assay [10]: Cytochrome P450 (CYP24A1), CYP24A1 (gene 1591)
Briefly: LTEA_HepaRG_CYP24A1: Life Technologies and Expression Analysis (LTEA) Assay for Cytochrome P450 (CYP24A1) using HepaRG (AID 2283478). In a few lines:
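Gene expression of CYP24A1 by TaqMan qRT-PCR in HepaRG after 48 h treatment, highest concentration 100 uM; activity fitted in both directions relative to DMSO vehicle.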

Read-out in assay [11]: Cytochrome P450 (CYP1A2), CYP1A2 (gene 1544)
Description: LTEA_HepaRG_CYP1A2: Life Technologies and Expression Analysis (LTEA) Assay for Cytochrome P450 (CYP1A2) using HepaRG (AID 2283479). A digest of the protocol:
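In duplicate wells, HepaRG cultures maintained in 0.5% DMSO were treated 48 h across an 8-point, half-log series topping at 100 uM; phenobarbital (1 mM) served as induction control. Expression was read by qRT-PCR.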

Read-out in assay [12]: cysteine-aspartic acid protease (CASP8), CASP8 (gene 841)
Briefly: LTEA_HepaRG_CASP8: Life Technologies and Expression Analysis (LTEA) Assay for cysteine-aspartic acid protease (CASP8) using HepaRG (AID 2283480). A digest of the protocol:
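HepaRG, 48 h exposure, duplicate wells; 8 conc, half-log from 100 uM, 0.5% DMSO. Serum-free induction medium. CASP8 mRNA by TaqMan qRT-PCR, norm. ACTB/GAPDH/POLR2A; gain/loss fitted vs DMSO.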

Read-out in assay [13]: Cytochrome P450 (CYP2B6), CYP2B6 (gene 1555)
Briefly: LTEA_HepaRG_CYP2B6: Life Technologies and Expression Analysis (LTEA) Assay for Cytochrome P450 (CYP2B6) using HepaRG (AID 2283481). A digest of the protocol: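 Human HepaRG, 48 h dosing, 0.5% DMSO vehicle, top dose 100 uM. CYP2B6 transcript by qRT-PCR, housekeeping-normalized, bidirectional curve fit.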

Read-out in assay [14]: Cytochrome P450 2C19 (Homo sapiens) (UniProt P33261)
Description: LTEA_HepaRG_CYP2C19: Life Technologies and Expression Analysis (LTEA) Assay for CYP2C19 using HepaRG (AID 2283482). In a few lines:
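Endpoint: CYP2C19 mRNA change, bidirectional fit vs 0.5% DMSO. Cells: HepaRG, 48 h exposure, eight-point series topping at 100 uM. Quantitation: qRT-PCR normalized to ACTB, GAPDH, POLR2A.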

Read-out in a further assay: CYP2C8 (gene 1558)
Briefly: LTEA_HepaRG_CYP2C8: Life Technologies and Expression Analysis (LTEA) Assay for CYP2C8 using HepaRG (AID 2283483). In a few lines:
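CYP2C8 mRNA induction or loss, by qRT-PCR normalized to ACTB/GAPDH/POLR2A, is read in HepaRG cells after 48 h treatment. Concentrations run from 100 uM down in half-log dilutions, with 0.5% DMSO as vehicle and baseline.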

Read-out in a further assay: CYP2C9 (gene 1559)
Description: LTEA_HepaRG_CYP2C9: Life Technologies and Expression Analysis (LTEA) Assay for CYP2C9 using HepaRG (AID 2283484). In a few lines: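 Cells plated 48 h, switched to serum-free induction medium, then treated in duplicate for 48 h at eight concentrations (max 100 uM, 0.5% DMSO). RNA then analysed by qRT-PCR for CYP2C9; curves fitted in both directions relative to DMSO.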

Read-out in assay [15]: adenosine kinase (ADK) gene, ADK (gene 132)
Description: LTEA_HepaRG_ADK: Life Technologies and Expression Analysis (LTEA) Assay for adenosine kinase (ADK) gene using HepaRG (AID 2283471). A digest of the protocol:
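Differentiated HepaRG cells dosed 48 h in serum-free induction medium, 0.5% DMSO vehicle, eight half-log concentrations from 100 uM, in duplicate. ADK mRNA by TaqMan qRT-PCR normalised to ACTB, GAPDH, POLR2A; bidirectional fit versus DMSO.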

Read-out in a further assay: CYP2E1 (gene 1571)
Briefly: LTEA_HepaRG_CYP2E1: Life Technologies and Expression Analysis (LTEA) Assay for CYP2E1 using HepaRG (AID 2283485). In a few lines: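 Human liver line HepaRG, plated 48 h, then serum-free induction medium + chemical x 48 h; 8-pt CRC from 100 uM, half-log, 0.5% DMSO, n=2. Readout: CYP2E1 mRNA qRT-PCR vs ACTB/GAPDH/POLR2A; bidirectional fit vs DMSO.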

SMILES strings stand for the structures. The source made the active and inactive calls. How the source made its calls: active means hit-call score of the fitted dose curve at least 0.9, where 1 is the maximum; inactive means score below 0.9.

In general, AC50 refers to the midpoint of the concentration-response curve, whichever way the signal moves.

Sequence of Caspase-3 (Homo sapiens) (P42574 whole entry, looked up): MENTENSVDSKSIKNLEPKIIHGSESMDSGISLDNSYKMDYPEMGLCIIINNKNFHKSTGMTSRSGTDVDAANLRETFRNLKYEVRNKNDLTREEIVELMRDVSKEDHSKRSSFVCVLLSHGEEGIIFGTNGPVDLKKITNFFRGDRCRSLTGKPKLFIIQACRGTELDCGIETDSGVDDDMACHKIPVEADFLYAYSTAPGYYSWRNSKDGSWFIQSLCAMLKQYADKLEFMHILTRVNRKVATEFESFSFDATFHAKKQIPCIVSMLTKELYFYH
Sequence of Cytochrome P450 2C19 (Homo sapiens) (P33261 whole entry, looked up): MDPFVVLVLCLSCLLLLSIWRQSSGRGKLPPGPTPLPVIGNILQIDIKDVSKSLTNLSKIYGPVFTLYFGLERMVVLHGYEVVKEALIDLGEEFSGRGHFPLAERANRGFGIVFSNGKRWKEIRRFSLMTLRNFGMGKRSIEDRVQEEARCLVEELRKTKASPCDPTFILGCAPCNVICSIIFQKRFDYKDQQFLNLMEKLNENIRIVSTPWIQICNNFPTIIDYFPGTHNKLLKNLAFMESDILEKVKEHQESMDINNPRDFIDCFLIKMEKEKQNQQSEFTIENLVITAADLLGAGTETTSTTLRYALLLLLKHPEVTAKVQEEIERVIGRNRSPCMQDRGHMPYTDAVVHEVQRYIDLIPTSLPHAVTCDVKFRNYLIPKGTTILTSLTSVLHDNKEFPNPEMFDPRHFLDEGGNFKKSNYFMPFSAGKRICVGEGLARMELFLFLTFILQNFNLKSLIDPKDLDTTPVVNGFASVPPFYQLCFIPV
Sequence of Apoptosis regulator Bcl-2 (Homo sapiens) (P10415 whole entry, looked up): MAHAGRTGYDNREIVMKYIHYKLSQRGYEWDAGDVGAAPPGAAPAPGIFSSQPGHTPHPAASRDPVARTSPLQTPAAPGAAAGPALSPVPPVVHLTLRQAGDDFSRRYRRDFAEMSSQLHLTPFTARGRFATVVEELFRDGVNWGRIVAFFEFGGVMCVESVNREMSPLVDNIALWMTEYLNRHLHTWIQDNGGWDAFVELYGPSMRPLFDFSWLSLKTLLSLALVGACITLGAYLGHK

On to `CCCCCOC(C)=O`, for which the molecule was classed as inactive in [1], in assay [2], in [3], in assay [4], in assay [5] and in [6]. The call (with BCL2L11 (gene 10018); in assay [7]; in [8]; in assay [9]; in the assay with Caspase-3 (Homo sapiens); in assay [10]) was inactive. The molecule was classed as inactive (in assay [11]; in [12]; in assay [13]; in assay [14]; with CYP2C8 (gene 1558); in the assay with CYP2C9 (gene 1559)).
`CCc1ccc(O)c(C(C)(C)C)c1`: the result in [1], in assay [2], in [3], in assay [4], in assay [5] and in assay [15] was inactive. Moreover, the molecule was classed as inactive (in assay [6]; in the assay with BCL2L11 (gene 10018); in assay [7]; in [8]; with Caspase-3 (Homo sapiens); in assay [10]). Besides, the outcome (in assay [11]; in [12]; in assay [14]; in the assay with CYP2C8 (gene 1558); with CYP2C9 (gene 1559); with CYP2E1 (gene 1571)) was inactive. The AC50 in assay [9] is 3.67 nM (active).
As for `O=C(O)c1ccc2c(c1)nc(C(=O)NC1CCN(C3CC3)CC1)n2Cc1cc(-c2ccc(Cl)s2)on1`, the call in assay [1], in assay [2], in [3], in assay [4], in assay [5] and in assay [6] was inactive. Besides, the molecule was classed as inactive (in the assay with BCL2L11 (gene 10018); in assay [7]; in [8]; in [9]; with Caspase-3 (Homo sapiens); in [10]). Moreover, the molecule was called inactive (in assay [11]; in assay [12]; in assay [13]; in assay [14]; with CYP2C8 (gene 1558); in the assay with CYP2C9 (gene 1559)). The call with CYP2E1 (gene 1571) was inactive.

The record behind these values is PubChem BioAssay (EPA / NIEHS).
